# Results filed as inconclusive are left out. The source made the active and inactive calls. Calls come from the whole dose curve; tested in HEK293 reporter line.
# Experiment: qHTS for Inhibitors of the Functional Ribonucleoprotein Complex (vRNP) of Lymphocytic Choriomeningitis Arenaviruses (LCMV): Viability assay - alamar blue signal for LCMV Primary Screen (AID 1347085); note: nearly all actives have a fitted effect of over 80% in size
# Conditions: alamar blue viability counter-screen, LCMV vRNP screen cells; series mostly up to 57.5 µM; activity change, negative = lower viability: at the top concentration
# % is set by controls: 0 for no effect and ±100 for the full control effect; potency is the fitted concentration of half-maximal effect.
Compound,"activity change, negative = lower viability",Potency
ON=Cc1ccnc2ccccc12,-2.22% (inactive),–
C[C@@H]1CC[C@@]23COC(=O)C2=CCC[C@@H]3[C@@]1(C)CC/C(=C/CO)CO,3.86% (inactive),–
C=C1CCC2[C@](C)(CO)C(O)CC[C@]2(C)C1CC=C1C(=O)OCC1O (stereo partly specified),7.47% [at 115 µM] (inactive),–
COC(=O)CC(C)CCC=C(C)C (stereo unspecified),6.04% [at 115 µM] (inactive),–
NC(=O)c1ncn([C@@H]2O[C@H](CO)[C@@H](O)[C@@H]2O)c1N,-2.72% (inactive),–
COc1ccc([C@@H](OC)[C@@]2(Cc3ccc(O)cc3)N=C(N)N(C)C2=O)cc1,0.8% (inactive),–
CCCCCCOC(=O)CCC,11.2% [at 115 µM] (inactive),–
CCOC(=O)[C@H](CCc1ccccc1)N[C@@H](C)C(=O)N1[C@@H](C(=O)O)C[C@H]2CCC[C@@H]21,-39.3% (inactive),–
C[C@H]1CC[C@@H]2[C@@H](C)[C@H]3C(C[C@H]4C5CC[C@H]6C[C@@H](O)CC[C@]6(C)C5CC[C@]34C)N2C1 (stereo partly specified),8.35% (inactive),–
COc1cc(C(=O)OC2CC3CCC2(C)C3(C)C)ccc1OC(C)=O (stereo unspecified),17.8% (inactive),–
CC(=O)OCC1=C(C(=O)O)N2C(=O)[C@@H](NC(=O)Cc3ccccc3)[C@H]2SC1,14.5% (inactive),–
Cn1cnc2c(ncn2[C@@H]2O[C@H](CO)[C@@H](O)[C@H]2O)c1=N,6.08% (inactive),–
COC(=O)Cc1ccccc1,3.55% [at 115 µM] (inactive),–
O=C(CCc1ccc(O)cc1)c1c(O)cc(O)cc1O[C@@H]1O[C@H](CO)[C@H](O)[C@H](O)[C@H]1O,10.4% (inactive),–
COc1c(C)c2c(c(O)c1CC=C(C)CCC(=O)OCCN1CCOCC1)C(=O)OC2,–,12.2 µM (active)
COc1c(-c2ccc(O)cc2)oc2cc(O)cc(O)c2c1=O,-6.2% (inactive),–
CC(=O)O[C@H]1CC[C@@]2(C)[C@H](C1)C(=O)C[C@H]1[C@@H]3CC[C@@H]4[C@@H](CN5C[C@@H](C)CC[C@H]5[C@@]4(C)O)[C@@H]3C[C@@H]12,16.9% (inactive),–
COc1ccc(-c2coc3cc(O[C@@H]4O[C@H](CO)[C@@H](O)[C@H](O)[C@H]4O)c(OC)cc3c2=O)cc1,8.32% (inactive),–
Oc1cc(O)cc(-c2cc3ccc(O)cc3o2)c1,-4.9% (inactive),–
C/C=C(\C)C(=O)O[C@H](c1cc2ccc(=O)oc2cc1OC)[C@@H](O)C(C)(C)O,-1.34% (inactive),–
C/C(=C\CNc1ncnc2c1ncn2[C@@H]1O[C@H](CO)[C@@H](O)[C@H]1O)CO,-4.95% (inactive),–
CCC1(CC)C(=O)NC(=O)N(c2ccccc2)C1=O,12.2% (inactive),–
O=c1cc(-c2ccc(O)cc2)oc2cc(OC3OC(CO)C(O)C(O)C3O)c(C3OC(CO)C(O)C(O)C3O)c(O)c12 (stereo unspecified),1.13% [at 24.7 µM] (inactive),–
O=C(CCCO)CCCCCCCCC[C@H]1N[C@H](CO)[C@@H](O)[C@@H]1O,6.92% (inactive),–
C/C=C(/C)C(=O)O[C@@H]1[C@H](OC(=O)C=C(C)C)c2c(ccc3ccc(=O)oc23)OC1(C)C,8.16% (inactive),–
OC(CC(O)c1ccccc1)c1ccccc1 (stereo unspecified),3.61% (inactive),–

# Reference: PubChem BioAssay (NCATS)
